Test results reported in PubChem BioAssay (EPA / NIEHS).
Records with an inconclusive call do not appear. The source made the active and inactive calls. How the source made its calls, unless noted: active means hit-call score of the fitted dose curve at least 0.9, where 1 is the maximum; inconclusive means response in the unintended direction; inactive means score below 0.9.

Key:
[1] = CCTE_Mundy_HCI_Cortical_Synap_Neur_Matur_NeuriteCount: CCTE's Synaptogenesis and Neurite Maturation Assay in rat cortical cells for Neurite Count, Mundy Lab (AID 2284222; active means hit-call score of the fitted dose curve at least 0.9, where 1 is the maximum; inactive means score below 0.9;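 further: exposure from day 7 to day 12 in vitro with readout at day 12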)
In short: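 In this multiplexed morphology readout, rat primary cortical neurons are fixed at DIV 12 following dosing at DIV 7 and stained for MAP2, synaptophysin and nuclei. High-content image analysis yields neurite count.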

[2] = CCTE_Mundy_HCI_Cortical_Synap_Neur_Matur_CellBodySpotCount: CCTE's Synaptogenesis and Neurite Maturation Assay in rat cortical cells for Cell Body Spot Count, Mundy Lab (AID 2284223; active means hit-call score of the fitted dose curve at least 0.9, where 1 is the maximum; inactive means score below 0.9)
In short: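 Rat cortical neurons; AraC @ DIV 5; dose + media change DIV 7; fix DIV 12; anti-MAP2/anti-synaptophysin IF, Hoechst; HCI count of soma synaptophysin puncta/neuron; DMSO = negative control.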

[3] = CCTE_Mundy_HCI_hNP1_Pro_ResponderAvgInten: CCTE's Proliferation Assay in human neuroprogenitor cells, Mundy Lab (AID 2284224)
In short: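 Proliferation was scored as BrdU labelling intensity in human neural progenitors derived from WA09 embryonic cells, measured 26.25 hours after chemical dosing. Activity was fitted relative to DMSO.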

[4] = UKN2_HCS_IMR90_cell_viability: Viability Assessment in the University of Konstanz (UKN) Leist Lab Neural Crest Cell Migration Assay in human induced IMR90 Pluripotent Stem Cells (UKN2) (AID 2284233; active means hit-call score of the fitted dose curve at least 0.9, where 1 is the maximum; inactive means score below 0.9;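 further: cells exposed to compound for 24 h after a 24 h migration phase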)
In short: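 After calcein-AM/Hoechst staining, viability is quantified by high-content fluorescence imaging, relative to DMSO, in iPSC (IMR90)-derived neural crest cells. Exposure lasts 24 h, starting after a 24 h migration period on PLO/laminin/fibronectin coating.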

[5] = CCTE_Mundy_HCI_Cortical_NOG_NeuronCount: CCTE's Neurite Outgrowth Assay in rat cortical cells for Neuron Count, Mundy Lab (AID 2284236);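 further: neurons counted by imaging betaIII-tubulin and Hoechst stained cortical cells; cells exposed to compound for about 48 hours before fixation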
In short: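 Read-out: neuron number by high-content imaging of betaIII-tubulin (Alexa Fluor-488) and Hoechst-labelled rat primary cortical cells.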

[6] = CCTE_Mundy_HCI_Cortical_NOG_BPCount: CCTE's Neurite Outgrowth Assay in rat cortical cells for Branch Point Count, Mundy Lab (AID 2284237; active means hit-call score of the fitted dose curve at least 0.9, where 1 is the maximum; inactive means score below 0.9)
In short: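 Measured 50.33 h after dosing, this morphology endpoint uses rat primary cortical cultures labelled for betaIII-tubulin. Branch points are quantified by high-content imaging, with DMSO as negative control and baseline.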

[7] = CCTE_Mundy_HCI_hNP1_Casp3_7: CCTE's Caspase-Glo 3/7 Assay in human neuroprogenitor cells for Apoptosis, Mundy Lab (AID 2284240; active means hit-call score of the fitted dose curve at least 0.9, where 1 is the maximum; inactive means score below 0.9)
In short: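 Apoptosis is scored by activated caspase-3/7 luminescence in WA09-derived neural progenitor cells, measured 26.5 h after chemical dosing. Values represent gain of signal relative to DMSO vehicle.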

[8] = CCTE_Mundy_HCI_hNP1_CellTiter: CCTE's Cell Titer-Glo 2 Assay in human neuroprogenitor cells for Viability, Mundy Lab (AID 2284241)
In short: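 Human neural progenitor cells (hNP1, WA09-derived) were plated on poly-L-ornithine/laminin and grown 40 to 44 hours at 37 °C, 5% CO2 before chemical addition. Twenty-four hours later, ATP was measured by CellTiter-Glo luminescence; loss of signal versus DMSO indicates reduced viability.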

[9] = CCTE_Mundy_HCI_Cortical_Synap_Neur_Matur_NeuronCount: CCTE's Synaptogenesis and Neurite Maturation Assay in rat cortical cells for Neuron Count, Mundy Lab (AID 2284242)
In short: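 Measured at DIV 12: fluorescently labelled neurons (Hoechst nuclei, MAP2) in rat primary cortical cultures, counted by high-content imaging. AraC suppressed glia from DIV 5; DMSO served as negative control.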

[10] = IUF_NPC2c_oligodendrocyte_migration_120hr: Leibniz Research Institute for Environmental Medicine (IUF) 120-hour Neural Progenitor Cell Migration Assay for Oligodendrocyte Migration (NPC2c) (AID 2284297; active means hit-call score of the fitted dose curve at least 0.9, where 1 is the maximum; inactive means score below 0.9)
In short: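 Read-out is the mean distance of O4-positive oligodendrocytes from the sphere core edge at 120 h, normalized to radial glia migration and fitted in the gain direction against DMSO. Spheres of primary human neural progenitors differentiated on laminin under continuous compound exposure.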

[11] = IUF_NPC2a_radial_glia_migration_72hr: Leibniz Research Institute for Environmental Medicine (IUF) 72-hour Neural Progenitor Cell Migration Assay for Radial Glia Migration (NPC2a) (AID 2284299; active means hit-call score of the fitted dose curve at least 0.9, where 1 is the maximum; inactive means score below 0.9)
In short: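 Spheres of human primary neural progenitors migrate on poly-D-lysine/laminin under compound exposure at 37C, 5% CO2. The 72 h radial glia migration distance comes from brightfield images, measured manually.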

[12] = IUF_NPC2b_neuronal_migration_120hr: Leibniz Research Institute for Environmental Medicine (IUF) 120-hour Neural Progenitor Cell Migration Assay for Neuron Migration (NPC2b) (AID 2284300; active means hit-call score of the fitted dose curve at least 0.9, where 1 is the maximum; inactive means score below 0.9)
In short: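 Read-out is mean distance from sphere edge to each TUBB3-positive neuron at 120 h, expressed relative to radial glia migration distance and to DMSO baseline. Single 0.3 mm human NPC spheres differentiated on laminin under continuous compound exposure.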

[13] = IUF_NPC3_neuronal_differentiation_120hr: Leibniz Research Institute for Environmental Medicine (IUF) 120-hour Neuronal Differentiation Assay (NPC3) (AID 2284301; active means hit-call score of the fitted dose curve at least 0.9, where 1 is the maximum; inactive means score below 0.9)
In short: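 Value is percent TUBB3-positive neurons among Hoechst-stained nuclei in the migration area, scored by trained CNN after 120 h differentiation. Primary hNPC spheres on poly-D-lysine/laminin, N2 medium, continuous dosing from day 0, half-refeed day 3; DMSO reference.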

[14] = IUF_NPC5_oligodendrocyte_differentiation_120hr: Leibniz Research Institute for Environmental Medicine (IUF) 120-hour Oligodendrocyte Differentiation Assay (NPC5) (AID 2284304);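 further: primary human fetal neural progenitor spheres plated to migrate and differentiate; share of O4-positive cells among Hoechst nuclei found by CNN image analysis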
In short: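 Oligodendrocyte differentiation was scored after 120 h as the O4-positive share of Hoechst-stained nuclei across the neurosphere migration area, using a trained convolutional neural network on high-content fluorescence images. Human fetal neural progenitor spheres were dosed from day 0, normalised to DMSO.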

[15] = IUF_NPC4_neurite_area_120hr: Leibniz Research Institute for Environmental Medicine (IUF) 120-hour Neuronal Morphology Assay for Neurite Area (NPC4) (AID 2284305)
In short: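 Neurite area (pixels, nuclei excluded) of TUBB3-positive neurons from hNPC spheres differentiating 5 days under continuous exposure at 37 C, 5% CO2. High-content imaging; loss of signal versus DMSO control across 7 concentrations.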

[16] = IUF_NPC2-5_cytotoxicity_72hr: Cytotoxicity Assessment at 72 hours in the Leibniz Research Institute for Environmental Medicine (IUF) Neural Progenitor Cell Migration and Differentiation Assay for Cytotoxicity (NPC2-5) (AID 2284306);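 further: LDH release into supernatant measured by resorufin fluorescence marking membrane damage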
In short: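 Membrane-integrity cytotoxicity at 72 h, read as LDH-driven resorufin fluorescence in supernatant. hNPC spheres from fetal cortex differentiate on coated plates in N2 medium, 37C, 5% CO2; seven serial compound concentrations plus solvent control (DMSO ≤0.1%).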

[17] = IUF_NPC2-5_cytotoxicity_120hr: Cytotoxicity Assessment at 120 hours in the Leibniz Research Institute for Environmental Medicine (IUF) Neural Progenitor Cell Migration and Differentiation Assay (NPC2-5) (AID 2284307)
In short: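 Sphere plating starts differentiation and exposure together at day 0. Compound solution is half-replaced on day 3. At 120 h, medium supernatant is taken for an LDH membrane-integrity read based on resazurin reduction to resorufin fluorescence.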

[18] = IUF_NPC2-5_cell_number_120hr: Cell Number Assessment at 120 hours in the Leibniz Research Institute for Environmental Medicine (IUF) Neural Progenitor Cell Migration and Differentiation Assay (NPC2-5) (AID 2284308; active means hit-call score of the fitted dose curve at least 0.9, where 1 is the maximum; inactive means score below 0.9;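 further: count of Hoechst-stained nuclei in migration zone around plated human neural progenitor spheres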)
In short: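 hNPC spheres, one per well, PDL/laminin, N2 medium, 37C, 5% CO2. Dosing day 0 → half-medium change with fresh compound day 3 → fix 120 h. Readout: Hoechst+ nuclei count, migration area; 7 concentrations plus solvent control.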

[19] = IUF_NPC2-5_viability_120hr: Viability Assessment at 120 hours in the Leibniz Research Institute for Environmental Medicine (IUF) Neural Progenitor Cell Migration and Differentiation Assay (NPC2-5) (AID 2284312; active means hit-call score of the fitted dose curve at least 0.9, where 1 is the maximum; inactive means score below 0.9)
In short: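 Alamar blue resorufin fluorescence read after 5 days of differentiation, with compound present from day 0 and replenished at day 3. Primary hNPC spheres on laminin-coated plates, 37C; seven concentrations plus solvent control, fitted against DMSO.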

[20] = IUF_NPC1_cytotoxicity_72hr: Cytotoxicity Assessment at 72 hours in the Leibniz Research Institute for Environmental Medicine (IUF) Neural Progenitor Cell Proliferation Assay (NPC1) (AID 2284332);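 further: rising LDH signal means more cytotoxicity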
In short: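 Readout is fluorescence from LDH-dependent resazurin conversion, sampled from culture medium after compound contact lasting 72 h. Each well holds one 0.25-0.35 mm human progenitor sphere kept at 37C, 5% CO2 with EGF and FGF.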

[21] = CCTE_Mundy_HCI_iCellGluta_NOG_NeuronCount: CCTE's Neurite Outgrowth Assay in iCellGluta cells for Neuron Count, Mundy Lab (AID 2284340);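 further: cells fixed about 48 h after compound addition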
In short: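 Neuron count read by automated high-content imaging of Hoechst 33342 and betaIII-tubulin/Alexa Fluor-488 labelling in human iPSC glutamatergic neurons. Activity fitted relative to DMSO.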

[22] = CCTE_Mundy_HCI_iCellGluta_NOG_NeuriteCount: CCTE's Neurite Outgrowth Assay in iCellGluta cells for Neurite Count, Mundy Lab (AID 2284342);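 further: chemical exposure about 48 hours starting 2 hours after plating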

Measured: outcome

CC(=O)N[C@@H](CC(=O)O)C(=O)O
inactive: all assays above
